From PubChem BioAssay (NCI)
The panel holds about 83,000 compounds, 20% with a hit somewhere; the sample as a whole holds those more often.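 Values shown are percent growth following 48 h exposure of cells in 96-well plates to a single concentration of compound; below 10 was considered active.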 Active and inactive are the calls of the source.

Tests used:
Assay in all cases: NCI-60 one-dose screen, 48 h (100 = growth as untreated, 0 = no growth, -100 = all killed)
Settings in all cases: 10 µM unless noted
NCI-H23 lung = system: NCI-H23 lung
NCI-H322M lung = system: NCI-H322M lung
HOP-62 NSCLC = system: HOP-62 NSCLC
NCI-H460 lung = system: NCI-H460 lung
HOP-92 NSCLC = system: HOP-92 NSCLC
A549/ATCC NSCLC = system: A549/ATCC NSCLC
786-0 renal = system: 786-0 renal
COLO 205 colon = system: COLO 205 colon
DU-145 prostate = system: DU-145 prostate
K-562 leukemia = system: K-562 leukemia
MALME-3M melanoma = system: MALME-3M melanoma
MDA-MB-231 breast = system: MDA-MB-231 breast
RXF 393 renal = system: RXF 393 renal
SF-268 CNS = system: SF-268 CNS
SF-295 CNS = system: SF-295 CNS
SF-539 CNS = system: SF-539 CNS
UACC-257 melanoma = system: UACC-257 melanoma
M14 melanoma = system: M14 melanoma
HCT-15 colon = system: HCT-15 colon
NCI-H522 lung = system: NCI-H522 lung

Measured: growth

C#CCn1cc(C=C2C(=O)NC(=O)NC2=O)c2cc(Cl)ccc21
inactive: NCI-H23 lung 90.5% | NCI-H322M lung 87.6% | HOP-62 NSCLC 95.5% | NCI-H460 lung 63.1% | HOP-92 NSCLC 88.7% | A549/ATCC NSCLC 96.1% | 786-0 renal 106% | COLO 205 colon 123% | DU-145 prostate 87.6% | K-562 leukemia 82.6% | MALME-3M melanoma 98.4% | MDA-MB-231 breast 86.2% | RXF 393 renal 72.3% | SF-268 CNS 81.1% | SF-295 CNS 92.6% | SF-539 CNS 82.5% | UACC-257 melanoma 94.6% | M14 melanoma 85.1% | HCT-15 colon 82.8%

CCN1C(=O)N(CC)C2C1NN=c1s/c(=C3\C(=O)N(C(C)C)c4ccccc43)c(=O)n12 (stereo not given)
inactive: NCI-H23 lung 28.8% | NCI-H322M lung 52.6% | HOP-62 NSCLC 38.7% | HOP-92 NSCLC 54% | A549/ATCC NSCLC 16.5% | 786-0 renal 30.6% | MALME-3M melanoma 64.6% | MDA-MB-231 breast 11.3% | RXF 393 renal 35.5% | SF-268 CNS 25.2% | UACC-257 melanoma 57.1% | M14 melanoma 18.9% | HCT-15 colon 12.4%
active: NCI-H460 lung 5.6% | COLO 205 colon -16% | DU-145 prostate 3.71% | K-562 leukemia 7.46% | SF-295 CNS 5.01% | SF-539 CNS -13.2%

CC(C)CCOc1ccc(-c2n[nH]c(C(F)(F)F)c2-c2cncc(C#N)c2)c(O)c1
inactive: NCI-H322M lung 12.4% | A549/ATCC NSCLC 10.4% | 786-0 renal 17.1% | COLO 205 colon 49% | DU-145 prostate 18% | SF-268 CNS 21.9% | SF-539 CNS 25.2% | M14 melanoma 22.5% | HCT-15 colon 12%
active: NCI-H23 lung -0.157% | HOP-62 NSCLC 5.79% | NCI-H460 lung 3.48% | HOP-92 NSCLC -27.9% | MALME-3M melanoma -0.801% | MDA-MB-231 breast 1.43% | SF-295 CNS 0.826% | UACC-257 melanoma -14%

COc1cc2c(cc1OC)C(=O)C(CC1CCN(C(=O)Nc3ccc(C)cc3)CC1)C2 (stereo not given)
inactive: NCI-H23 lung 100% | NCI-H322M lung 95.7% | HOP-62 NSCLC 99.1% | NCI-H460 lung 97.3% | HOP-92 NSCLC 62.5% | NCI-H522 lung 87.8% | 786-0 renal 101% | COLO 205 colon 110% | DU-145 prostate 104% | MALME-3M melanoma 91.1% | MDA-MB-231 breast 76.7% | SF-268 CNS 96.8% | SF-295 CNS 96.5% | SF-539 CNS 92.8% | UACC-257 melanoma 119% | M14 melanoma 97.5%

CCn1c(-c2nonc2Nc2ccc(OC)cc2)nc2ccccc21
inactive: NCI-H23 lung 107% | NCI-H322M lung 105% | HOP-62 NSCLC 115% | NCI-H460 lung 109% | HOP-92 NSCLC 134% | NCI-H522 lung 89% | 786-0 renal 95.1% | COLO 205 colon 124% | DU-145 prostate 113% | K-562 leukemia 118% | MALME-3M melanoma 120% | RXF 393 renal 120% | SF-268 CNS 110% | SF-295 CNS 132% | SF-539 CNS 107% | UACC-257 melanoma 104% | M14 melanoma 104% | HCT-15 colon 97.7%

NCCCNc1nc2ccccc2c2c(=O)c3cc(F)ccc3sc12
active: NCI-H460 lung -74.7% | HOP-92 NSCLC 8.11% | NCI-H522 lung -42.7% | 786-0 renal 1.83% | DU-145 prostate -22.8% | K-562 leukemia -50.4% | MDA-MB-231 breast -53.1% | M14 melanoma -55.5% | HCT-15 colon -49.3%
inactive: NCI-H23 lung 70% | NCI-H322M lung 41.9% | HOP-62 NSCLC 32.8% | MALME-3M melanoma 76.7% | RXF 393 renal 41.9% | SF-268 CNS 34.3% | SF-295 CNS 85.9% | SF-539 CNS 55.2% | UACC-257 melanoma 68.1%

Cn1c(C(=O)c2cccc3ccccc23)nc2ccccc21
inactive: NCI-H23 lung 19.4% | HOP-62 NSCLC 18.6% | HOP-92 NSCLC 34% | COLO 205 colon 12.9% | DU-145 prostate 18.3% | MDA-MB-231 breast 29.1% | RXF 393 renal 13.5% | HCT-15 colon 29.4%
active: NCI-H322M lung -2.65% | NCI-H460 lung 3.61% | NCI-H522 lung -4.82% | 786-0 renal 5.77% | K-562 leukemia 7.22% | SF-268 CNS 2.01% | SF-539 CNS -1.45% | UACC-257 melanoma -7.56% | M14 melanoma -45.9%

CCCC(=O)CC(C)=O.CCCC(=O)CC(C)=O.[Cu]
inactive: NCI-H23 lung 97.3% | NCI-H322M lung 99.5% | HOP-62 NSCLC 94.3% | NCI-H460 lung 107% | HOP-92 NSCLC 96.5% | NCI-H522 lung 91% | 786-0 renal 104% | COLO 205 colon 97.4% | DU-145 prostate 110% | K-562 leukemia 104% | MALME-3M melanoma 89.9% | MDA-MB-231 breast 120% | RXF 393 renal 122% | SF-295 CNS 103% | SF-539 CNS 104% | UACC-257 melanoma 74.9% | M14 melanoma 100% | HCT-15 colon 105%

COc1ccc(C2NCCc3c2[nH]c2ccccc32)cc1CN1CCN(c2ccc(F)cc2)CC1 (stereo not given)
active: NCI-H460 lung 5.7% | HOP-92 NSCLC -18.7% | MDA-MB-231 breast -32.5% | RXF 393 renal -9.51% | SF-295 CNS -67.2% | UACC-257 melanoma -39.9% | M14 melanoma -30% | HCT-15 colon 8.26%
inactive: NCI-H23 lung 64.8% | NCI-H322M lung 78.5% | HOP-62 NSCLC 63.4% | A549/ATCC NSCLC 63.7% | 786-0 renal 51% | COLO 205 colon 47.6% | DU-145 prostate 78.5% | K-562 leukemia 17% | SF-268 CNS 76.4% | SF-539 CNS 58.8%
